Out of some 140,000 compounds screened, about 1,400 (1%) were called active. What follows is part of a selection rich in actives, with near analogues and random picks from the rest. A number with no mark means an inactive call. No stated cut-off is given here; in the data, active means inhibition above about 17%; inactive means the rest.
biological target: Neuropeptide Y receptor type 2 (Homo sapiens) (UniProt P49146); assay: NPY-Y2 receptor antagonists, primary screen, cell-based (AID 793); conditions: NPY-Y2 expressing cells, antagonist mode; at 2.7 µM; stronger effect = higher value;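 further: 0% = vehicle with agonist challenge and 100% = reference antagonist with challenge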
Sequence (P49146 whole entry, looked up): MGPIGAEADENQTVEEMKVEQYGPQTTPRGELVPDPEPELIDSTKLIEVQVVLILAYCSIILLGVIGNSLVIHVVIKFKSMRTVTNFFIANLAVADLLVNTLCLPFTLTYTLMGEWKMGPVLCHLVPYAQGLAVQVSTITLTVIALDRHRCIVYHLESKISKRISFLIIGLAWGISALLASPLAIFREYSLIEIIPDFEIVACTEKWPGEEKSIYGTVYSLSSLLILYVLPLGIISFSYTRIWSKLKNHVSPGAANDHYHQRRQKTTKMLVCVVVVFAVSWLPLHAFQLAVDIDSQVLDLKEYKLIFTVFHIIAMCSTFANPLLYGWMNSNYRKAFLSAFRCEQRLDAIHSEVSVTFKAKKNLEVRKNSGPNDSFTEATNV

First: CCOC12CC(C)(C)CC(C)(CC3=C1C(=O)CC(C)(C)C3)C2 (configuration not stated)
Second: CC(C)N1C(=O)N(c2ccccc2)C(C)(O)CC1(C)C (configuration not stated)
The inhibition of the first is higher: 3.39% for the first, -1.03% for the second.

Going from `COc1ccc(C(=O)Nc2c(Cl)cc(Cl)cc2C(=O)N2CCC(C)CC2)cc1` to `COc1ccc(NC(=O)c2ccc(C#CC(C)(C)O)cc2)cc1`, the inhibition falls from 3.91% to -0.31%.

Compared with `c1cncc(-c2nnc3n2C2(CCCCC2)Cc2ccccc2-3)c1`, `CCC1(CC)Cc2ccccc2-c2nc3ccccc3c(=O)n21` is higher in inhibition: 1.77% for the first, 7.5% for the second.

Compared with `COc1ccc(C(C(=O)NC2CCCCC2)N(C(=O)Cc2c[nH]c3ccccc23)c2ccccc2)cc1OC` (configuration not stated), `COc1cccc(NC(=O)CC(c2ccc(OC(C)C)cc2)c2ccccc2OC)c1` (configuration not stated) is higher in inhibition: 0.1% for the first, 4.56% for the second.

Compared with `CC(NC(=O)c1cccc2ccccc12)c1ccc2c(c1)CCCC2` (configuration not stated), `O=C(NCCN1CCOCC1)c1cc(Sc2cccc(Cl)c2)nc2ccccc12` is lower in inhibition: 5.32% for the first, 3.17% for the second.

Going from `O=C(CC(=O)Nc1ccc(Cl)c(Cl)c1)N/N=C/c1ccc(O)cc1` to `CN(C)CCNC(CC(=O)Nc1ccc(Cl)c(Cl)c1)C(=O)O` (configuration not stated), the inhibition rises from -3.17% to 0.54%.

First: Nc1nc(SCc2ccc([N+](=O)[O-])cc2)c2ncn(C3OC(CO)C(O)C3O)c2n1 (configuration not stated)
Second: CCS(=O)(=O)n1nc(-c2ccccc2)nc1SCc1ccccc1
The inhibition of the first is lower: 1.64% for the first, 11.5% for the second.

Going from `O=C(Nc1cn(-c2ccccc2)nc1-c1ccccc1)c1ccccc1` to `Cc1ccccc1NC(=O)c1ccc(COc2ccc3c(C)cc(=O)oc3c2)cc1`, the inhibition falls from 9.26% to 1.18%.

Going from `COc1ccc(OCCCC(=O)NCCc2ccccc2)cc1` to `C=CCn1c(=N)n(CC(O)COc2ccc(OC)cc2)c2ccccc21` (configuration not stated), the inhibition rises from 4.05% to 10.5%.

First: CCCCNC(=O)C1(c2ccc(OC)cc2)CCOCC1
Second: OC(COc1ccc2ccccc2c1)CN1CCOCC1 (configuration not stated)
The inhibition of the first is higher: 3.6% for the first, 1.96% for the second.

Compared with `CCOC(=O)C1=C(C)NC(=O)NC1c1ccccc1` (configuration not stated), `Cc1nc2nc3c(cn2n1)C(=O)CC(c1ccccc1)C3` (configuration not stated) is higher in inhibition: 0.94% for the first, 2.84% for the second.

Going from `O=C(Nc1nnc(SCc2ccc(Cl)cc2Cl)s1)C1COc2ccccc2O1` (configuration not stated) to `S=C(NCC1COc2ccccc2O1)Nc1ccc(Br)cc1` (configuration not stated), the inhibition rises from -1.05% to 6.55%.

First: O=C(Nc1nnc(CCc2ccccc2)s1)C1CCCO1 (configuration not stated)
Second: O=C(NC1CCN(Cc2ccccc2)CC1)c1c(F)cccc1F
The inhibition of the first is higher: 3.28% for the first, 0.52% for the second.

Compared with `Cc1nn2c3ccccc3nc2n(C)c1=O`, `Cc1ccc(O)c(CNc2nc3ccccc3n2C)c1` is lower in inhibition: 10.8% for the first, -2.2% for the second.

Going from `O=S(=O)(NCCSc1ccccn1)c1ccc(Cl)cc1` to `Cc1ccc(S(=O)(=O)NCCSc2ccccc2)cc1[N+](=O)[O-]`, the inhibition rises from 6% to 13.3%.

Going from `Cc1cc(=O)oc2cc(OCC3CC(c4ccccc4Cl)=NO3)ccc12` (configuration not stated) to `COc1ccc(-c2csc3ncnc(Oc4ccc5c(C)cc(=O)oc5c4)c23)cc1`, the inhibition falls from 10.7% to 6.66%.

Going from `CC1(C)C(C=C(Cl)Cl)C1C(=O)N(Cc1ccc(Cl)cc1)C1CCS(=O)(=O)C1` (configuration not stated) to `COc1ccc(Cl)cc1-n1c(C)cc(C(=O)OCC(=O)N2CC(=O)Nc3ccccc32)c1C`, the inhibition falls from 5.56% to -0.44%.

Going from `CCNc1ccc(C(=O)OCC(=O)N2c3ccccc3NC(=O)C2(C)C)cc1[N+](=O)[O-]` to `COc1ccccc1C(=O)Nc1ccc(NC(=O)c2ccco2)c(C)c1`, the inhibition falls from 0.27% to -1.27%.

First: Cc1ccc(Sc2cc(N3CCOCC3)nc(-c3ccccc3)n2)cc1
Second: COc1ccc(N2CCN(Cc3nnc(-c4ccccc4)o3)CC2)cc1
The inhibition of the first is lower: -0.14% for the first, 3.16% for the second.

First: CCN1CCC2(CC1)N=C(c1ccc(F)cc1)C(=S)N2C(=O)c1ccc(C)cc1
Second: Cc1nc2c(C(=O)NCc3cccs3)cnn2c(C)c1Cc1ccc(F)cc1
The inhibition of the first is lower: 1.56% for the first, 11.8% for the second.

Going from `c1ccc2c(c1)OCC(CNc1ncnc3nc[nH]c13)O2` (configuration not stated) to `Brc1ccc(-c2csc(N/N=C/c3ccc4c(c3)OCO4)n2)cc1`, the inhibition falls from -0.22% to -1.38%.

Going from `Nc1nnc(SCC(=O)Nc2ccc3nc(SCC(=O)Nc4ccccc4)sc3c2)s1` to `COc1ccc(NC(=O)c2cccc(NC(=O)c3ccco3)c2)c(OC)c1`, the inhibition falls from 4.56% to 3.21%.

First: CN(Cc1ccccc1)Cc1ccccc1F
Second: CC(=O)NC(C)c1nc2ccccc2n1Cc1ccccc1F (configuration not stated)
The inhibition of the first is lower: 1.28% for the first, 2.02% for the second.

First: COc1ccc(Cn2c(-c3ccc(Cl)cc3)c[n+]3ccccc23)cc1
Second: COc1ccccc1Oc1ccc(N/C=C2/CCCC2=O)cc1
The inhibition of the first is lower: 1.35% for the first, 2.93% for the second.

Going from `O=C(Nc1ccc(N2C(=O)c3cccc4cccc(c34)C2=O)cc1)c1ccc(N2CCCCC2)c([N+](=O)[O-])c1` to `CCCn1c(N)c(C(=O)CSc2nnc(-c3cccnc3)n2-c2ccc(C)cc2C)c(=O)[nH]c1=O`, the inhibition rises from 0.97% to 2.5%.

Compared with `CCOc1ccc(C(O)Cc2nc3ccccc3n2C)cc1` (configuration not stated), `Cn1c(=N)n(CC(O)c2ccccc2)c2ccccc21` (configuration not stated) is higher in inhibition: 0.15% for the first, 6.24% for the second.

`O=c1c2ccccc2nc2n1C1(CCCCC1)Cc1ccccc1-2` was tested, and the inhibition was 21.2% (active).
For `O=C(CC(O)(C(F)(F)F)C(F)(F)F)Nc1ccc(Cl)c(Cl)c1`, the inhibition was 24.4% (active).
With `CCCCCNC(=O)Cc1ccc(OC)cc1` the inhibition was 20.3% (active).
`O=C(Nc1nnc(SCc2c(Cl)cccc2Cl)s1)C1CCCO1` (configuration not stated) was tested, and the inhibition was 22.4% (active).
For `Cc1ccc(C2=NN(C)c3nc4ccccc4n3C2)cc1`, the inhibition was 18.8% (active).
In the case of `CCOc1ccc(S(=O)(=O)NCCSc2ccccc2)cc1`, the inhibition is reported as 20.6% (active).
`Cc1ccccc1N1CCN(CCCOc2ccc3c(C)cc(=O)oc3c2)CC1` was tested, and the inhibition was 22.1% (active).
`Cc1cc(C(=O)OCC(=O)N2c3ccccc3NC(=O)C2(C)C)c(C)n1-c1ccccc1` was tested, and the inhibition was 20.1% (active).
For `O=S(=O)(Cc1cc(Sc2ccccc2)nc(-c2ccccc2)n1)c1ccccc1`, the inhibition was 32.1% (active).
`Cc1cc(C)nc(-n2ncc3c2CC(c2ccc(C(C)C)cc2)CC3=O)n1` (configuration not stated) was tested, and the inhibition was 24.9% (active).
For `c1ccc(-c2cc3c(NCC4COc5ccccc5O4)ncnc3s2)cc1` (configuration not stated), the inhibition was 22.8% (active).
For `N=c1n(CCc2ccccc2)c2ccccc2n1Cc1ccccc1F`, the inhibition was 23.1% (active).
With `COc1cc(NC(=O)c2cc([N+](=O)[O-])ccc2Br)ccc1NC(=O)c1ccco1` the inhibition was 31.7% (active).
For `Cc1cccc(OCC(O)Cn2c(=N)n(CCN3CCOCC3)c3ccccc32)c1` (configuration not stated), the inhibition was 19.8% (active).
With `CCOc1ccc(C(O)Cn2c(=N)n(CCN3CCCCC3)c3ccccc32)cc1` (configuration not stated) the inhibition was 18.8% (active).

Reference: PubChem BioAssay AID793 (The Scripps Research Institute Molecular Screening Center, 2007)
